The values below come from PubChem BioAssay (NCI).

Some test systems named below: HCT-15 colon; HT29 colon; SNB-75 CNS; SNB-19 CNS; U251 CNS; SK-MEL-5 melanoma; UACC-62 melanoma; LOX IMVI melanoma; SK-MEL-28 melanoma; SK-MEL-2 melanoma; SN12C renal; UO-31 renal; TK-10 renal; ACHN renal; CAKI-1 renal; A498 renal; CCRF-CEM leukemia; MOLT-4 leukemia; EKVX NSCLC.
Holding throughout (assay): NCI-60 one-dose screen, 48 h (100 = growth as untreated, 0 = no growth, -100 = all killed)
Conditions in all cases: 10 µM unless noted

The panel holds about 83,000 compounds, 20% with a hit somewhere; the sample as a whole holds those more often.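 Treatment: one concentration, 48 hours, 96-well format. Scoring: percent growth, with anything below 10 considered active.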 Values without a mark were called inactive. Calls of active or inactive are those of the source.

On to `N=C(N)c1ccc(-c2ccc(-c3ccc(Cl)cc3)o2)nc1`, for which the growth with HCT-15 colon was -75.1% (active); in the test with HT29 colon, -92.9% (active); in the test on SNB-75 CNS it was -97.8% (active); in the test on SNB-19 CNS, -87.2% (active); in the test on U251 CNS it was -98.1% (active); in the test with SK-MEL-5 melanoma, -98.8% (active). The growth in the test with UACC-62 melanoma was -96.8% (active); in the test on LOX IMVI melanoma, -90.4% (active); in the test with SK-MEL-28 melanoma, -94.2% (active); with SK-MEL-2 melanoma, -90.7% (active); in the test with SN12C renal it was -80.7% (active); in the test on UO-31 renal it was -85.8% (active). In addition, the growth with TK-10 renal was -95.1% (active); with ACHN renal it was -91.5% (active); with CAKI-1 renal it was -85.5% (active); with A498 renal it was -58.4% (active); in the test with CCRF-CEM leukemia, -57.5% (active); in the test on MOLT-4 leukemia, 102%.

In the case of `c1ccc([P+](CCC[P+](c2ccccc2)(c2ccccc2)c2ccccc2)(c2ccccc2)c2ccccc2)cc1`, the growth with HCT-15 colon was 101%; in the test with HT29 colon, 66.9%; with SNB-75 CNS, 54%; with SNB-19 CNS, 64.4%; in the test with U251 CNS, 40%; in the test on SK-MEL-5 melanoma it was 75.1%. Moreover, the growth with UACC-62 melanoma is 62.5%; with LOX IMVI melanoma, 86.6%; with SK-MEL-28 melanoma, 75.1%; with SK-MEL-2 melanoma it was 71.1%; with SN12C renal it was 78%; with UO-31 renal, 82.3%. Moreover, the growth in the test on TK-10 renal was 81.8%; in the test with ACHN renal, 98.5%; in the test on CAKI-1 renal, 94.7%; in the test on A498 renal it was 86.1%; in the test on CCRF-CEM leukemia it was 45.8%; in the test with MOLT-4 leukemia it was 79.6%.

For the compound `COc1cc(C2CC(c3c(C)[n+]([O-])c4ccccc4[n+]3[O-])=NN2)cc(OC)c1OC` (stereo not drawn), the growth in the test with HCT-15 colon was 97.3%; in the test on HT29 colon, 120%; with SNB-75 CNS it was 99.4%; in the test with SNB-19 CNS, 101%; in the test with U251 CNS it was 99.6%; in the test with SK-MEL-5 melanoma, 96%. Moreover, the growth was 105% with UACC-62 melanoma; 98% with LOX IMVI melanoma; 116% in the test on SK-MEL-28 melanoma; 96.4% with SK-MEL-2 melanoma; 123% in the test with EKVX NSCLC; 94.4% with SN12C renal. Further, the growth in the test with UO-31 renal is 94.6%; in the test on TK-10 renal, 122%; in the test on ACHN renal, 103%; with CAKI-1 renal, 106%; with A498 renal it was 97.5%; in the test on CCRF-CEM leukemia, 87.5%. For the same compound, in the test with MOLT-4 leukemia, the growth is 94.4%.

In the case of `CCCS(=O)(=O)c1nc(NC2CC2)cc(-c2ccc3c(ccn3C3CC(C)(C)NC(C)(C)C3)c2)n1`, the growth with HCT-15 colon was -71.4% (active); in the test with HT29 colon, -48% (active); in the test on SNB-75 CNS it was -16.2% (active); in the test on SNB-19 CNS it was 38.9%; in the test with U251 CNS, -65.5% (active); in the test with SK-MEL-5 melanoma, 16.2%. The growth was -83.1% (active) with UACC-62 melanoma; -91.5% (active) with LOX IMVI melanoma; -59.2% (active) in the test on SK-MEL-28 melanoma; 54.5% with SK-MEL-2 melanoma; 22.6% with EKVX NSCLC; -77.9% (active) in the test on SN12C renal. The growth is -66.1% (active) in the test on UO-31 renal; -56% (active) in the test on TK-10 renal; -90.3% (active) in the test with ACHN renal; 85.1% in the test with CAKI-1 renal; 108% in the test on A498 renal; -13.7% (active) in the test with CCRF-CEM leukemia. Moreover, the growth in the test with MOLT-4 leukemia is 55.9%.

For `O=S=Nc1ccc([N+](=O)[O-])cc1`, the growth with HCT-15 colon was 85.2%; in the test on HT29 colon, 94.1%; in the test on SNB-75 CNS it was 88.7%; in the test on SNB-19 CNS it was 103%; in the test on U251 CNS, 91.6%; with SK-MEL-5 melanoma, 101%. Besides, the growth in the test with UACC-62 melanoma was 73%; in the test with LOX IMVI melanoma, 71.2%; with SK-MEL-28 melanoma, 107%; in the test on SK-MEL-2 melanoma, 98.4%; with EKVX NSCLC, 96.9%; with SN12C renal, 98.7%. Further, the growth in the test on UO-31 renal is 78.3%; with TK-10 renal it was 84.9%; in the test on ACHN renal, 80.8%; in the test on CAKI-1 renal, 78.9%; in the test with A498 renal it was 79.2%; in the test on CCRF-CEM leukemia, 101%. For the same compound, in the test on MOLT-4 leukemia, the growth is 91.2%.

For `COc1cc(/C=C\c2cc(OC)c(OC)c(OC)c2)cc(N/C=C\C(=O)c2c[nH]c3ccccc23)c1OC`, the growth was -39% (active) with HCT-15 colon; -77.7% (active) in the test on HT29 colon; 34% in the test with SNB-75 CNS; 54.1% in the test on SNB-19 CNS; 58.7% with U251 CNS; 54.2% in the test on SK-MEL-5 melanoma. The growth in the test with UACC-62 melanoma was 3.34% (active); with LOX IMVI melanoma, -73.3% (active); in the test on SK-MEL-28 melanoma, -90% (active); with SK-MEL-2 melanoma, 46.7%; in the test on SN12C renal it was 70.8%; with UO-31 renal, -93% (active). Besides, the growth in the test with TK-10 renal is -43.4% (active); in the test on ACHN renal, -100% (active); with A498 renal, 39.3%; with CCRF-CEM leukemia, -57.3% (active); in the test on MOLT-4 leukemia it was -29% (active).

As to `CN(C)c1nc(N)c(N=O)c(N)n1`, the growth with HCT-15 colon is 111%; in the test with HT29 colon it was 117%; with SNB-75 CNS, 98.5%; in the test on SNB-19 CNS, 112%; in the test on U251 CNS it was 103%; in the test with SK-MEL-5 melanoma, 110%. For the same compound, the growth in the test with UACC-62 melanoma is 103%; in the test on LOX IMVI melanoma, 99.1%; in the test with SK-MEL-28 melanoma, 114%; with SK-MEL-2 melanoma, 104%; with EKVX NSCLC it was 111%; in the test with SN12C renal, 110%. The growth in the test on UO-31 renal is 101%; in the test with TK-10 renal, 110%; with ACHN renal, 109%; with CAKI-1 renal it was 103%; with A498 renal, 76.1%; in the test on CCRF-CEM leukemia, 112%. For the same compound, in the test with MOLT-4 leukemia, the growth is 105%.

For `Cc1nc2scc(-c3ccccc3)n2c(=O)c1CCO`, the growth in the test on HCT-15 colon is 96.1%; in the test on HT29 colon it was 103%; in the test on SNB-75 CNS, 71.6%; in the test with SNB-19 CNS it was 98.3%; in the test on U251 CNS it was 103%; in the test on SK-MEL-5 melanoma it was 100%. For the same compound, the growth in the test with UACC-62 melanoma is 97.6%; in the test on LOX IMVI melanoma it was 92.3%; in the test with SK-MEL-28 melanoma it was 113%; with SK-MEL-2 melanoma, 124%; with EKVX NSCLC it was 92.3%; with SN12C renal, 98.8%. Further, the growth with UO-31 renal was 72.5%; with TK-10 renal it was 99.9%; in the test with ACHN renal, 98.9%; in the test with CAKI-1 renal it was 80.5%; in the test with A498 renal, 86.8%; in the test on CCRF-CEM leukemia, 103%. The growth in the test with MOLT-4 leukemia is 106%.
